The values below come from PubChem BioAssay.

The source made the active and inactive calls.

Test [1] in a line: binders of probe aFSTL3 on microarray, primary screen, stem cell growth factor project, biochemical, small-molecule microarray, fluorescence 635/667 (AID 1064).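 Note: measures binding of the biotinylated anti-FSTL3 antibody to printed compounds.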 Conditions: higher = more signal.
Test [2] can be described thus: binders from COS7 lysate, DM2A8 probe, primary screen, torsin A project, cell lysate, small-molecule microarray, fluorescence 635/667 (AID 1065). Conditions: higher = more signal, COS7 lysate expressing mutant human TOR1A.
Test [3] in a line: binders of probe aFGF2 on microarray, primary screen, stem cell growth factor project, biochemical, small-molecule microarray, fluorescence 635/667 (AID 1067).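 Note: measures binding of biotinylated aFGF2 protein to printed compounds on slides; z-score merges feature fluorescence and signal-to-noise across triplicate slides.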 To be noted: higher = more signal.
Test [4] can be described thus: binders of probe aFGF10 on microarray, primary screen, stem cell growth factor project, biochemical, small-molecule microarray, fluorescence 635/667 (AID 1071).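 Note: score merges 667 nm spot intensity and signal to noise from triplicate slides.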 Conditions: higher = more signal.
Test [5] deals with Neurogenic locus notch homolog protein 2 (Homo sapiens) (UniProt Q04721). Description: Notch2 binders on small-molecule microarrays, primary screen, biochemical, small-molecule microarray, 635 nm fluorescence, stem cell growth factors (AID 1073). To be noted: Notch2 binding, higher = more signal.
Test [6] addresses Pro-neuregulin-1, membrane-bound isoform (Homo sapiens) (UniProt Q02297). As to the kind of experiment: NRG1 binders on small-molecule microarrays, primary screen, psychiatric disease protein project, biochemical, small-molecule microarray, fluorescence 635/667 (AID 1075).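 Note: score combines 667 nm spot fluorescence with signal to noise.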 Conditions: NRG1 binding, 635 nm fluorescence, higher = more signal.
Test [7] has as its system Neuregulin-1 EGF-like domain. As to the kind of experiment: binders of neuregulin-1 EGF-like domain, primary screen, biochemical, small-molecule microarray, 635 nm fluorescence (AID 1081).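 Note: binding of the protein to compounds printed on small-molecule microarray slides.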 To be noted: small-molecule microarray binding, higher = more signal.
Test [8] is described as follows: FRG1 promoter luciferase signal modulators, primary screen, FRG1 inhibition for FSHD, cell-based, C2C12 myotubes, firefly/Renilla luciferase, luminescence (AID 1084). Conditions: higher = more signal, called active from +8 up or from −8 down.
Test [9] can be described thus: binders of probe aFST on microarray, primary screen, stem cell growth factor project, biochemical, small-molecule microarray, fluorescence 635/667 (AID 1086).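 Note: score merges 667 nm fluorescence with signal-to-noise of each printed compound spot.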 To be noted: higher = more signal.
Test [10] is described as follows: binders of probe aHhip on microarray, primary screen, stem cell growth factor project, biochemical, small-molecule microarray, fluorescence 635/667 (AID 1087).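 Note: score merges spot fluorescence at 667nm with spot signal to noise ratio.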 To be noted: higher = more signal.
Test [11] deals with PRMT1 (protein arginine N-methyltransferase 1). Description: PRMT1 binders on small-molecule microarrays, primary screen, biochemical, small-molecule microarray, 635 nm fluorescence (AID 1088).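 Note: binding of Prmt1 protein to compounds spotted on small-molecule microarray slides.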 To be noted: small-molecule microarray binding, higher = more signal.
Test [12] in a line: yeast growth modulation, basal conditions, primary screen, YJM789 clinical isolate, OD600, 24 h (AID 1089).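 Note: growth of clinical yeast isolate S. cerevisiae YJM 789 seeded 1000 cells per well; test concentration not given here.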 To be noted: S. cerevisiae YJM789 growth, higher = more signal, called active from +8 up or from −8 down.
The nature of test [13]: fission yeast growth modulation, primary screen, strain 972, OD600, 24 h, no modulator (AID 1090).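 Note: basal condition with compound alone and no growth modifier present; test concentration not given here.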 Conditions: S. pombe 972 growth, higher = more signal, called active from +8 up or from −8 down.
Test [14] in a line: S. cerevisiae growth modulation with rapamycin, primary screen, strain BY4716, OD600, 96 h (AID 1091). Note: test concentration not given here. To be noted: higher = more signal, called active from +8 up or from −8 down.
Test [15] concerns the target Torsin-1A-interacting protein 2 (Homo sapiens) (UniProt Q8NFQ8). Description: LULL1 binders on small-molecule microarray, primary screen, cell lysate, human LULL1 lysate, 635/667 nm fluorescence (AID 1092).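 Note: probe is lysate of COS7 cells overexpressing human LULL1; score merges per-feature 667 nm fluorescence with signal-to-noise.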 Conditions: hLULL1 lysate binding, 635 nm fluorescence, higher = more signal.
Test [16] can be described thus: E. coli growth modulation, two-sided OD650, primary screen, E. coli filamentation project, strain DRC41, 24 h (AID 1093).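 Note: MC1000 strain lacking acrAB efflux and sulA so SOS filamentation is blocked; test concentration not given here.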 Conditions: OD650, 24 h, higher = more signal, called active from +8 up or from −8 down.
Test [17] can be described thus: small-molecule microarray binders of probe aLefty2, primary screen, biochemical, biotinylated probe, 635/667 nm fluorescence (AID 1094).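 Note: score merges spot fluorescence near 667 nm with spot signal-to-noise ratio.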 To be noted: higher = more signal.
For test [18], the system named is Noggin (protein binding on small-molecule microarray). Description: Noggin binders on small-molecule microarray, primary screen, biochemical, 635/667 nm fluorescence (AID 1095).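 Note: score merges 667 nm feature fluorescence with signal to noise over triplicate slides.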 Conditions: 635 nm fluorescence, higher = more signal.
The target of test [19] is Neurogenic locus notch homolog protein 3 (Homo sapiens) (UniProt Q9UM47). As to the kind of experiment: NOTCH3 binders on small-molecule microarray, primary screen, biochemical, 635/667 nm fluorescence (AID 1096). To be noted: NOTCH3 binding, 635 nm fluorescence, higher = more signal.
Neurogenic locus notch homolog protein 3 (Homo sapiens), sequence (Q9UM47 whole entry, looked up): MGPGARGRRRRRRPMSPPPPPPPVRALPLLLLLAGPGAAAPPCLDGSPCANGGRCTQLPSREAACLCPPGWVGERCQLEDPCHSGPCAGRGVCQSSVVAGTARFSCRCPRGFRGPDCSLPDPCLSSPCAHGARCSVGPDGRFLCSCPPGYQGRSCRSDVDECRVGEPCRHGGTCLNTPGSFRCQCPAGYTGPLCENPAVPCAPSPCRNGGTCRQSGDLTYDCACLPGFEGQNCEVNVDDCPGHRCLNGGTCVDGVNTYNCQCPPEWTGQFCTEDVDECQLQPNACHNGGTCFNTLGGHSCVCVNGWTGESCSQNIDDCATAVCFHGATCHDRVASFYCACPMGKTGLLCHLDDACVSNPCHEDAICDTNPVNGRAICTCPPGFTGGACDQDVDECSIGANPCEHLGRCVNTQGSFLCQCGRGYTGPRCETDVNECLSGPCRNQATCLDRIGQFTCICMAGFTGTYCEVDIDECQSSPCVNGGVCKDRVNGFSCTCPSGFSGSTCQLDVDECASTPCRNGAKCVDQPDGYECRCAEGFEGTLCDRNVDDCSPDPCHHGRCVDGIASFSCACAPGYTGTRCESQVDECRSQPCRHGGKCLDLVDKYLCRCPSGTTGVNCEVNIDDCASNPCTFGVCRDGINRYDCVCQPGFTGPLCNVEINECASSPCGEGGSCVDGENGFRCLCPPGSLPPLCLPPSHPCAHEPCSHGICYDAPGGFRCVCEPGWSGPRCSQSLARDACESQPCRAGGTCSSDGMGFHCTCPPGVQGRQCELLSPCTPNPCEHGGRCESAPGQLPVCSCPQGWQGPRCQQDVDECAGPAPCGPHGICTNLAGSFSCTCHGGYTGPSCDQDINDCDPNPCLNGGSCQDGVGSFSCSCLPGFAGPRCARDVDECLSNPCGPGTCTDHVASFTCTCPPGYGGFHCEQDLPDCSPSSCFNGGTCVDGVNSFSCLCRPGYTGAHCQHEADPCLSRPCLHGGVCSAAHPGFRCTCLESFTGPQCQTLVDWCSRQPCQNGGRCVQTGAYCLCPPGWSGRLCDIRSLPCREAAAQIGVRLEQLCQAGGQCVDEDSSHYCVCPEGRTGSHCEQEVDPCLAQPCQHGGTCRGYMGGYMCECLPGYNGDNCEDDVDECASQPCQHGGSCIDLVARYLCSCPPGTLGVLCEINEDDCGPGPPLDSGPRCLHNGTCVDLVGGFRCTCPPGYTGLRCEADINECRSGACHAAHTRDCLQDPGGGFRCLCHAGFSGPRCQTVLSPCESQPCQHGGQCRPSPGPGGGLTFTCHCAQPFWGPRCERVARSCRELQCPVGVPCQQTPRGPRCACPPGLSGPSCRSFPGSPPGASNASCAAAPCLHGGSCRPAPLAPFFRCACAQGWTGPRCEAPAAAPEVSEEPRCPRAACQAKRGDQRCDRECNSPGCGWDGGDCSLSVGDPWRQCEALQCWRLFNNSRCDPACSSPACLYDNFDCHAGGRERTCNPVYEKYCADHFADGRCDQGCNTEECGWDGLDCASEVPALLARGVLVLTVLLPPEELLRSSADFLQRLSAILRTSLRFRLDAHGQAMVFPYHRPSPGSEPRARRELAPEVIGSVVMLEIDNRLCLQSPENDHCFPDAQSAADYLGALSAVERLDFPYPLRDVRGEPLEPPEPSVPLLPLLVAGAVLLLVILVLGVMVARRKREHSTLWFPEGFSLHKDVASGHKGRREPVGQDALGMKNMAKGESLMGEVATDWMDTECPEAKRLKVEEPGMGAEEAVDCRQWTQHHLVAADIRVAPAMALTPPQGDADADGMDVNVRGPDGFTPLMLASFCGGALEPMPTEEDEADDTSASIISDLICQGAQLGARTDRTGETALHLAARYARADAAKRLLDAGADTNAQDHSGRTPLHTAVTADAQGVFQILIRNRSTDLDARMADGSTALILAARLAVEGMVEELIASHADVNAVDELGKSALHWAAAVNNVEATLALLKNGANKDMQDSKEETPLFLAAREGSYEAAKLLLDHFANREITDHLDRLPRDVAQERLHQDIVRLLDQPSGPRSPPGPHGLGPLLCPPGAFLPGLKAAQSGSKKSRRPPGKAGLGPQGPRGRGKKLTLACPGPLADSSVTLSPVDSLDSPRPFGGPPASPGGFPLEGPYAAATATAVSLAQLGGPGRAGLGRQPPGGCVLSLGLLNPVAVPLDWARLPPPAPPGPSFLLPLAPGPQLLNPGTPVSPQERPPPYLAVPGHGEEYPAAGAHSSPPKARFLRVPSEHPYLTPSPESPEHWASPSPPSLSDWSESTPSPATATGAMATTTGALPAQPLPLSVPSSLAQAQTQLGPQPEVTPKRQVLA
A short description of test [20]: small-molecule microarray binders of probe aEGFR, primary screen, biochemical, biotinylated probe, 635/667 nm fluorescence (AID 1097).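 Note: probe is a biotinylated anti-EGFR antibody binding compounds printed on slides; score combines fluorescence near 667 nm and signal to noise of each spot.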 Conditions: higher = more signal.

Torsin-1A-interacting protein 2 (Homo sapiens), sequence (Q8NFQ8 whole entry, looked up): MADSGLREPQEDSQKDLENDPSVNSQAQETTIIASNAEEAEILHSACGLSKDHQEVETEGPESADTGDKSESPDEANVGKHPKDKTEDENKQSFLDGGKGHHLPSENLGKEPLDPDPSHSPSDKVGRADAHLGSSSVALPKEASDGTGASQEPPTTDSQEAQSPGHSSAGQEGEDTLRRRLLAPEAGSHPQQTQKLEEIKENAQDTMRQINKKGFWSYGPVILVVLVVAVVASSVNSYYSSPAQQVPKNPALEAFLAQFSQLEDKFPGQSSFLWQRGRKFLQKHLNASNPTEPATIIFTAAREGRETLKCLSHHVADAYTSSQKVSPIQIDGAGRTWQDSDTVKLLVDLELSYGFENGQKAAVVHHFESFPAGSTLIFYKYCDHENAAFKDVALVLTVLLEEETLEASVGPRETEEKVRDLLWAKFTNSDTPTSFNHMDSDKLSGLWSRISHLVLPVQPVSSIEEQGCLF
Pro-neuregulin-1, membrane-bound isoform (Homo sapiens), sequence (Q02297 whole entry, looked up, the tested form may be a part, canonical isoform): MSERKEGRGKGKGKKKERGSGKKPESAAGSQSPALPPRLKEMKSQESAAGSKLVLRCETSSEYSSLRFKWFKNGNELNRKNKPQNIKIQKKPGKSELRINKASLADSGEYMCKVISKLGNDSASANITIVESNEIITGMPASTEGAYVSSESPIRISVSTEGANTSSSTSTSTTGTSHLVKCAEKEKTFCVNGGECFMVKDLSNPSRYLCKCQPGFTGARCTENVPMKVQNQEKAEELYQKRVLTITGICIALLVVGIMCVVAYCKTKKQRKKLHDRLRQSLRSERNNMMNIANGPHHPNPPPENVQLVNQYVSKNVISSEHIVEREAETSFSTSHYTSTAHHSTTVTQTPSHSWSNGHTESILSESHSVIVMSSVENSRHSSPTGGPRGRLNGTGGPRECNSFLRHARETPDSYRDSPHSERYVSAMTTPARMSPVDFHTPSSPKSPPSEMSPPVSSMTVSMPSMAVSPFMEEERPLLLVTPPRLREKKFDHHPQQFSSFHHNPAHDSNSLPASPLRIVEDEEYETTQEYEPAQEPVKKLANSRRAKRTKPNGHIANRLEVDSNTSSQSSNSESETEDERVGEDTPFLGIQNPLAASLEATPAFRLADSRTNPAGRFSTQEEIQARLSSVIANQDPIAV

Consider `CC(C)c1ccc(NN2C(C(O)c3cccs3)C=CC3C(=O)N(c4ccccc4)C(=O)C32)cc1` (stereo not given), for which the composite z-score was 0.222 in test [1]; -0.14 in test [2]; 0.117 in test [3]; 0.353 in test [4]; 1.66 in [5]; 1.54 in test [6]. The composite z-score in test [7] was determined as 1.19; in [9], 0.979; in test [10], 0.122; in test [11] it was 1.54; in test [15], 3.36; in test [17], 0.453. Moreover, the results for the composite z-score in test [18], in test [19] and in test [20] were -0.0307, 1.06 and 0.08, respectively. For the same molecule, the z-score in test [8] was -1.87 (inactive); in [12] it was 0.354 (inactive); in test [13] it was 0.758 (inactive); in test [14] it was 0.331 (inactive); in test [16] it was -1.14 (inactive).

In the case of `O=C1c2ccccc2[C@](Cc2ccccc2I)(C(=O)NCC(F)(F)F)[C@H](c2ccc(CO)cc2)N1Cc1ccccc1`, the composite z-score in test [1] was -0.213; in test [2], -0.0086; in test [3], 0.0363; in [4] it was 0.15; in test [5] it was 1.39; in test [6], 1.12. The composite z-score in test [7] is 1.21; in test [9], 0.585; in test [10] it was 0.0734; in [11], 1.55; in test [15], 2.45; in test [17], -0.0907. In addition, the results for the composite z-score in test [18], in [19] and in test [20] were 0.444, 1.16 and -0.0679, respectively. The z-score in test [8] is -0.508 (inactive); in test [12], -0.943 (inactive); in test [13] it was -0.732 (inactive); in test [14], -0.666 (inactive); in [16] it was 0.29 (inactive).

In the case of `CN(C)C(=O)[C@@]1(CCS(=O)(=O)c2ccccc2)N=C(c2ccc(OCCCO)cc2)O[C@H]1c1ccccc1CN=[N+]=[N-]`, the composite z-score in [1] is -0.323; in test [2], 0.124; in [3], 0.226; in [4], 0.972; in [5], 1.33; in test [6], 1.63. In addition, the composite z-score in test [7] is 1.27; in [9], 0.889; in [10], -0.236; in test [11], 1.54; in test [15], 3.79; in [17], 0.0225. In addition, the figures for the composite z-score in [18], in [19] and in test [20] were 1.66, 1.12 and 0.0316, respectively. Moreover, the z-score in test [8] was -1.56 (inactive); in test [12] it was -1.54 (inactive); in test [13] it was -0.346 (inactive); in [14] it was 0.0194 (inactive); in test [16], 1.15 (inactive).

For `O=C1OCCC=C[C@H]2OC34C=CCN(Cn5nnc6ccccc65)C(=O)[C@H]3N(CCCCCO)C(=O)[C@@H]4C12` (stereo not given in full), the composite z-score is 0.122 in test [1]; 1.66 in test [2]; -0.176 in test [3]; -0.328 in test [4]; -0.407 in test [5]; 2.18 in test [6]. Further, the composite z-score in [7] is 1.48; in test [9], -0.118; in test [10] it was -0.306; in test [11], -0.285; in test [15], 1.43; in [17] it was -0.0674. Also, the composite z-score is -0.825 in test [18], -0.135 in test [19] and -0.2 in test [20]. Also, the z-score is -0.21 (inactive) in test [8]; -0.0057 (inactive) in [12]; -0.439 (inactive) in test [13]; -0.506 (inactive) in test [14]; 0.141 (inactive) in test [16].

As to `O=[N+]([O-])c1ccc(C[n+]2ccc(-c3ccc(CO)cc3)cc2)o1`, the composite z-score in test [1] is -0.217; in test [2] it was 0.239; in test [3] it was -0.0266; in test [4] it was 0.165; in test [5] it was 1.29; in test [6], 1.52. Also, the composite z-score is 0.373 in [7]; 0.273 in [9]; 0.0373 in test [10]; 1.47 in test [11]; 1.71 in [15]; -0.129 in [17]. The composite z-score in test [18] was 0.526; in test [19], 1.16; in [20] it was -0.0703. For the same molecule, the z-score in [8] is -0.721 (inactive); in test [12], -0.612 (inactive); in test [13] it was -15.5 (active); in [14], 0.196 (inactive); in test [16], -0.818 (inactive).
